Data: PubChem BioAssay (NCATS)
Inconclusive results are not listed. A number with no mark means an inactive call. Active and inactive are the calls of the source. Calls come from the whole dose curve; as a rule, active = well fitted activation curve with a large enough effect in the repeat runs; inconclusive = weak or mixed curves; inactive = flat fitted curve, though single readings scatter.

Experiment: qHTS assay for small molecule agonists of the antioxidant response element (ARE) signaling pathway measured by Nrf2-dependant transcriptional activity (AID 720636); note: % of control where 0% means no effect
Settings: ARE-luc HepG2, Nrf2 luciferase reporter, 16 h; series mostly up to 92.4 µM; activation: at the top concentration
Description: National Center for Advancing Translational Sciences [NCATS] NIH Chemical Genomics Center [NCGC] U.S. Environmental Protection Agency [EPA] National Institutes of Environmental Health Sciences [NIEHS] National Toxicology Program [NTP] Assay Overview: The antioxidant response element (ARE) signaling pathway plays an important role in the cellular anti-oxidant defense. Exposure to stressors which are exogenous like ionizing radiations, chemicals, U-V light, and endogenous like cell signaling, metabolic processes or inflammation, reactive oxygen species (ROS), can induce oxidative stress in the cells. Oxidative stress has been implicated in the pathogenesis of a variety of diseases ranging from cancer to neurodegeneration. ARE-luc HepG2 cell line (Simmons et al., Current Chemical Genomics, 5:1-12, 2011) has been used for identifying the chemicals that induce oxidative stress. The cell line has an Nrf2-responsive luciferase reporter gene that has been engineered to measure Nrf2-dependant transcriptional activity.
Assay Protocol Summary: For measuring ARE induction; 2,000 ARE-luc HepG2 cells in 5 uL of assay medium containing 1% dialyzed FBS per well were dispensed into white wall/solid bottom 1536-well plates using a Flying Reagent Dispenser (FRD) (Aurora Discovery). The assay plates were incubated for 6 hr at 37 C to allow cell attachment to the well bottom, followed by the transfer of 23 nL compound or DMSO vehicle by a pin tool (Kalypsys). The plates were incubated for 16 hr at 37 C and 5% CO2, followed by the addition of 5 uL of ONE-GloTM luciferase reagent (Promega) into each well using FRD. After 30 min room temperature incubation, plates were read on a ViewLux plate reader (PerkinElmer).

SMILES	activation	outcome
CCCC(=O)c1cc(O)c(O)cc1O	0.0078%	
CC(C)(C)c1ccc(O)c(O)c1	1.11%	
C1=CC2C3C=CC(C3)C2C1 (stereo not drawn)	-0.549%	
CC(C)(c1ccc(O)cc1)c1ccc(O)cc1		inactive
O=C(NO)c1ccccc1	0.15%	
O=C(Oc1ccccc1)c1ccccc1O		inactive
Cc1ncc(CO)c(CO)c1O	0.174%	
COC(=O)c1c(Cl)c(Cl)c(C(=O)OC)c(Cl)c1Cl	0.232%	
COc1cc(C=O)ccc1O		inactive
CC(C)C(C)(C)C(C)(C)C(C)(C)S		inactive
Oc1ccccc1		inactive
CCCCC(CC)COC(=O)c1ccccc1C(=O)O (stereo not drawn)		inactive
CCN(CC)CCOc1ccc(/C(=C(\Cl)c2ccccc2)c2ccccc2)cc1	-3.59%	
CN1C(=O)c2ccccc2C1=O	0.0714%	
OCc1c[nH]c2ccccc12	-1.55%	
CCCCCCCCCCCC[N+](C)(C)Cc1ccccc1	-2.96%	
O=C(c1ccccc1)c1ccccc1		inactive
O=C(Nc1ccc(Cl)cc1)Nc1ccc(Cl)c(Cl)c1	-0.545%	
OCCOCCN1CCN(C(c2ccccc2)c2ccc(Cl)cc2)CC1 (stereo not drawn)	-0.81%	
Cc1cc(C(C)(C)C)c(O)c(C(C)(C)C)c1	-0.727%	
Nc1c2ccccc2nc2ccccc12	-2.62%	
Cc1ccc(O)cc1	-0.0846%	
Brc1ccccc1-c1ccccc1	0.606%	
